The full data set covers some 8,800 targets. This sample favours those with a hit. About 0.5% of all pairs of compound and target were hits. Values without a mark were called inactive.
Experiments:
Test in all cases: log2 fold change, soluble protein after heating vs DMSO (PISA); higher = thermal stabilisation; K562 lysate, 10 uM; active = over 0.2 and 3.5 SD of the protein, either way, in both replicates (recomputed)
erlotinib = compound: C#Cc1cccc(Nc2ncnc3cc(OCCOC)c(OCCOC)cc23)c1 [erlotinib]
How it was run: (§1)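 Quantification was by TMTpro 16plex LC-MS/MS with equalised channel sums, applied to the supernatant after 21,000xg for 90 min. Samples were crude K562 extract at 1 mg/mL protein in PBS pH 7.4 with 1 mM MgCl2, treated with 10 μM compound for 30 min, heated for 3 min across 48°C-58°C, pooled and brought to 0.5% NP-40 at 4°C. Values are log-two fold changes in thermal stability relative to solvent controls, from duplicates.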

[1] = compound: C/C(=N\NC(=O)C1=CC(=CC=C1)S(=O)(=O)N2CCOCC2)/C3=C(C=CC(=C3)Cl)O
How it was run: as §1

[2] = compound: C1=CC(=CC=C1C2=NC3=C(N2)C=C(C=C3)C(=O)N)OC4=CC=C(C=C4)Cl
How it was run: as §1

[3] = compound: C1=CC2=C(C=CC(=C2)/C=C\3/C(=O)NC(=NCC4=CC=CS4)S3)N=C1
How it was run: as §1

[4] = compound: C1=CC2=NC=CN=C2C=C1/C=C/3\C(=O)NC(=O)S3
How it was run: as §1

[5] = compound: C1=CC=C(C=C1)C2=NC(=C(N2)C3=CC=NC=C3)C4=CC(=C(C=C4)Cl)O
How it was run: as §1

[6] = compound: C1=CC=C2C(=C1)C3=NNC4=CC=CC(=C43)C2=O
How it was run: as §1

[7] = compound: C1CCN(C1)C(=O)NC2=CC=CC(=C2)NC3=NC=C(C(=N3)NCCC4=CN=CN4)Br
How it was run: as §1

[8] = compound: C1CN(CCC1(CC2=CC=C(C=C2)Cl)N)C3=NC=NC4=C3C=CN4
How it was run: as §1

IRAK-1-4 Inhibitor I = compound: C1COCCN1CCN2C3=CC=CC=C3N=C2NC(=O)C4=CC(=CC=C4)[N+](=O)[O-] [IRAK-1-4 Inhibitor I]
How it was run: as §1

UniProt O00161, sequence (O00161 whole entry, looked up): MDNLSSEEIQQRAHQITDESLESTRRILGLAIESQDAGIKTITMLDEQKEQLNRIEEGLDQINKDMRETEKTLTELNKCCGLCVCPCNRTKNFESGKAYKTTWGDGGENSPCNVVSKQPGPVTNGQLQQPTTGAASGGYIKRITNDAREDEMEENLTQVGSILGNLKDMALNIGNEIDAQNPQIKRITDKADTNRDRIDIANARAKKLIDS
UniProt Q96BI1, sequence (Q96BI1 whole entry, looked up): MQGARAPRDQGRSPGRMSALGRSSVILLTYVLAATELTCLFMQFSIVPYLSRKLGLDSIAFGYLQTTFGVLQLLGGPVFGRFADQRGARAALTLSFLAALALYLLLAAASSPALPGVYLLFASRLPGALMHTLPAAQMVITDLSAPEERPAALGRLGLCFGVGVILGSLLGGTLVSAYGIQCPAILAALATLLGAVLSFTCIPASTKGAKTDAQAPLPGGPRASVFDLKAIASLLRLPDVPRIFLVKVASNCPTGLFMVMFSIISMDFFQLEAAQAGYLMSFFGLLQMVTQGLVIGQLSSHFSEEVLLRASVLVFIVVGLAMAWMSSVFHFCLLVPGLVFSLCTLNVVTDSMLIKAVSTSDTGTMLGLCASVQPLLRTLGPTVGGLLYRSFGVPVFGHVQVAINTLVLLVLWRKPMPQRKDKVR
UniProt Q9UQE7, sequence (Q9UQE7 whole entry, looked up): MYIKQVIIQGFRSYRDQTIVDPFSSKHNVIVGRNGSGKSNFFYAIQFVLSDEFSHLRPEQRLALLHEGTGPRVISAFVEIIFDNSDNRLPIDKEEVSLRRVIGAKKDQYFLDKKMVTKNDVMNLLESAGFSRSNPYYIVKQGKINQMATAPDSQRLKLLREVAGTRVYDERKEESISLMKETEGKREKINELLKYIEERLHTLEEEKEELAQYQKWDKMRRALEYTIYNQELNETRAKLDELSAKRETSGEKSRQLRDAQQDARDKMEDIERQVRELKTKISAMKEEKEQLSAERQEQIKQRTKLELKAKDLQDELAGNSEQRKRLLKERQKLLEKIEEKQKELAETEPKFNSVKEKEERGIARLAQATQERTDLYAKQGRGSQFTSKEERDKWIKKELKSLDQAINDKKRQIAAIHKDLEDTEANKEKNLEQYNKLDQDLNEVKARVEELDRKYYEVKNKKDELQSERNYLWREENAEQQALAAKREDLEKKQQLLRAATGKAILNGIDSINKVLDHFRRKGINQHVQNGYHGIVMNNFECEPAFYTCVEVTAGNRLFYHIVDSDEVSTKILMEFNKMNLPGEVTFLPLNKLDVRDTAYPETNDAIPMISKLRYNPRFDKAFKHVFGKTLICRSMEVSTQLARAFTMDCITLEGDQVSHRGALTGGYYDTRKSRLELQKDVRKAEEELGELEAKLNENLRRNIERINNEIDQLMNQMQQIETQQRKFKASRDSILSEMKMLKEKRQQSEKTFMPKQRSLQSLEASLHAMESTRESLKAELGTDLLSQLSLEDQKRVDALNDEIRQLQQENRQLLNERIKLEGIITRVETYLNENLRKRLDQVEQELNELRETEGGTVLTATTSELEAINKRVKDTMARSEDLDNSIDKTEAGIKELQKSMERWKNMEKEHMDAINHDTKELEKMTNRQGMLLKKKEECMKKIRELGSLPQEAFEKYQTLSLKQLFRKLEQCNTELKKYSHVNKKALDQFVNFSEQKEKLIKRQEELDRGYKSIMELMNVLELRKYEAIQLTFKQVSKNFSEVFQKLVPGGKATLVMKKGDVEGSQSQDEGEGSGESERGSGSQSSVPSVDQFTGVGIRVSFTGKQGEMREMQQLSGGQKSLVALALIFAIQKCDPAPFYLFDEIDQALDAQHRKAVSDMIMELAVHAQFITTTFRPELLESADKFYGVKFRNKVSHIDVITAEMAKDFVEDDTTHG
UniProt P41440, sequence (P41440 whole entry, looked up): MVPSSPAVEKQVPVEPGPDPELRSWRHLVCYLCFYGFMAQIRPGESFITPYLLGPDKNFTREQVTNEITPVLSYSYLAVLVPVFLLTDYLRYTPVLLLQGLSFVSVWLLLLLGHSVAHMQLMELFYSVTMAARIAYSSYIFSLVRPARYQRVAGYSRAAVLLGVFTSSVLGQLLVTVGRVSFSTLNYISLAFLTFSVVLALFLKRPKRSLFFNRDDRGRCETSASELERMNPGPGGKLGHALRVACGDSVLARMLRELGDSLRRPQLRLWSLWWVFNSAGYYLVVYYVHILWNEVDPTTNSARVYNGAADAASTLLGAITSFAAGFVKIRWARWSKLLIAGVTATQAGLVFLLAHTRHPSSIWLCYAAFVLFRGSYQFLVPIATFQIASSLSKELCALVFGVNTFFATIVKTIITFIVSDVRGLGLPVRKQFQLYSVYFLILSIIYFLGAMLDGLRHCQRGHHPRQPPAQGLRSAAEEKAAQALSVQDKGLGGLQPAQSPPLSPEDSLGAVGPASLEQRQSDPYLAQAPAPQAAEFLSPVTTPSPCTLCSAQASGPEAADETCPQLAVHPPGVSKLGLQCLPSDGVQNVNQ
UniProt Q9UL54, sequence (Q9UL54 whole entry, looked up): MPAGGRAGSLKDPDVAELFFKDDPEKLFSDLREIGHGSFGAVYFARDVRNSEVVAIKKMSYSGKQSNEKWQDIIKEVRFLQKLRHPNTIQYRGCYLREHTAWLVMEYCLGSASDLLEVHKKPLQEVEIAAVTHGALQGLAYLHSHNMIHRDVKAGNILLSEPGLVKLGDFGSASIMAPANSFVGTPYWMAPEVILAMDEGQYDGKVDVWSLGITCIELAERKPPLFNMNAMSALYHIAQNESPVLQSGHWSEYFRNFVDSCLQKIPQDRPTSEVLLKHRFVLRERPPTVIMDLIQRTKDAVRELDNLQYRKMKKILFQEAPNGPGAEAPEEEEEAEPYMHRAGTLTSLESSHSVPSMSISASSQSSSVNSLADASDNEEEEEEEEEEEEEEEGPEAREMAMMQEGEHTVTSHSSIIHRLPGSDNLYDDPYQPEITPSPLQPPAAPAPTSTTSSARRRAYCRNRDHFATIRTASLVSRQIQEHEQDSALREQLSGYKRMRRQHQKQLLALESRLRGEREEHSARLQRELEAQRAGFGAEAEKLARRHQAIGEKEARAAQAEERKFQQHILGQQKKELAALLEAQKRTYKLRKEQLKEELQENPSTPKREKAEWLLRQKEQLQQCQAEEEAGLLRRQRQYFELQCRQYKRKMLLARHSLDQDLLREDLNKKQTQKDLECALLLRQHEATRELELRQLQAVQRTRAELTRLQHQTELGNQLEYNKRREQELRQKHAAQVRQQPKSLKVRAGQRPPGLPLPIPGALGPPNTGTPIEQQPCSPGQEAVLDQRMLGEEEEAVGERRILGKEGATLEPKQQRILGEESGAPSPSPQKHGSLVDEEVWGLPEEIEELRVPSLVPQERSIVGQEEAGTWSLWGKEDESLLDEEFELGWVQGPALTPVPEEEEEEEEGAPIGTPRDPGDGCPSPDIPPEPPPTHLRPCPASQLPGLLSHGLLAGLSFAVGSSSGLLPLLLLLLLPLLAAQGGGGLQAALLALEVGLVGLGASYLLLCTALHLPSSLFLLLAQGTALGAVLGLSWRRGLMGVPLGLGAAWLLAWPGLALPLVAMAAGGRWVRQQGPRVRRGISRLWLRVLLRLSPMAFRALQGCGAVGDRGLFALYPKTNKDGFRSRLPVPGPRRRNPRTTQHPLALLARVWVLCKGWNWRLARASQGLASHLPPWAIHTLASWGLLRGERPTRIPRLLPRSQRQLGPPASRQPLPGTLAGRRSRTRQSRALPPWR
UniProt O75182, sequence (O75182 whole entry, looked up): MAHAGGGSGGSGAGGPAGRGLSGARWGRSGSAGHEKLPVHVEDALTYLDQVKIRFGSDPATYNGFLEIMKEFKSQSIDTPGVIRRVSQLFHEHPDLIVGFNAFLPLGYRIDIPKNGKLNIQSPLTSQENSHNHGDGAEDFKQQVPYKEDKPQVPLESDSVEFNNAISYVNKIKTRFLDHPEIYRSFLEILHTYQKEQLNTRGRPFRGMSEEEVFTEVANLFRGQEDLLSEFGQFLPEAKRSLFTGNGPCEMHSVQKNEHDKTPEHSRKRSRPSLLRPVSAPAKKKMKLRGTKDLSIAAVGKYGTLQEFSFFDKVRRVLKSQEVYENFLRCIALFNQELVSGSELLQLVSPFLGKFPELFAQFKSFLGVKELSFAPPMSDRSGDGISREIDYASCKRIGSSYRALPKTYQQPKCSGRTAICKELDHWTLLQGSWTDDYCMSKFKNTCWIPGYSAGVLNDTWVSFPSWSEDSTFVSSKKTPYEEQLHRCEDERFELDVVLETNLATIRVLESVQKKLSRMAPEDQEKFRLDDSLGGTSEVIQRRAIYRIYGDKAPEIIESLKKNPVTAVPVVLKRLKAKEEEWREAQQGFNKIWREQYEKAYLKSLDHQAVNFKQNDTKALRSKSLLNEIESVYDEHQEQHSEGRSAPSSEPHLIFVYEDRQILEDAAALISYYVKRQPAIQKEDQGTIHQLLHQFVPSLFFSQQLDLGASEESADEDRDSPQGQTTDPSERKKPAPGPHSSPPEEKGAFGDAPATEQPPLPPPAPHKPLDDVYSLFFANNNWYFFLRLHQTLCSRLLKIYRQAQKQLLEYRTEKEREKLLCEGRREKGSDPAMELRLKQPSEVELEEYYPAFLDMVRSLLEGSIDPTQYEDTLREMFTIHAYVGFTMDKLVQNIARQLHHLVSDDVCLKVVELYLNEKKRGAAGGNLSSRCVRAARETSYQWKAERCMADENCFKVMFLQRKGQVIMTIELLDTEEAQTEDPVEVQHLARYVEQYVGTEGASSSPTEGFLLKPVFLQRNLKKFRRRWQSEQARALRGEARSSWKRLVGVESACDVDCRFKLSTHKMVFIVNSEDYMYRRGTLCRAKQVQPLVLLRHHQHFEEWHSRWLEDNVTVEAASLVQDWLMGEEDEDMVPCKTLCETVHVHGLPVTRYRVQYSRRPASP
UniProt Q8WVK7, sequence (Q8WVK7 whole entry, looked up): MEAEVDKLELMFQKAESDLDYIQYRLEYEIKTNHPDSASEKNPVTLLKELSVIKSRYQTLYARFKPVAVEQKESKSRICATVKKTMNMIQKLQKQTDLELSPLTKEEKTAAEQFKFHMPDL
UniProt B2RUZ4, sequence (B2RUZ4 whole entry, looked up): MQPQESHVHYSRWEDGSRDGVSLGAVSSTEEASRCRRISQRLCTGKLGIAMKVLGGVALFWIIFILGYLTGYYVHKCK

| Target | log2 fold change (erlotinib) | log2 fold change [1] | log2 fold change [2] | log2 fold change [3] | log2 fold change [4] | log2 fold change [5] | log2 fold change [6] | log2 fold change [7] | log2 fold change [8] | log2 fold change (IRAK-1-4 Inhibitor I) |
| --- | --- | --- | --- | --- | --- | --- | --- | --- | --- | --- |
| SMC3 (UniProt Q9UQE7) | -0.01 | 0.018 | -0.004 | 0.018 | -0.013 | 0.002 | 0.023 | -0.007 | -0.016 | -0.009 |
| SUZ12 (UniProt Q15022) | 0.024 | -0.077 | -0.018 | 0.007 | 0.004 | 0.034 | -0.079 | -0.038 | -0.021 | 0.02 |
| SKA2 (UniProt Q8WVK7) | -0.006 | -0.058 | 0.014 | -0.011 | -0.042 | 0.001 | -0.081 | -0.006 | -0.019 | -0.056 |
| STK4 (UniProt Q13043) | -0.013 | -0.15 | -0.033 | -0.061 | -0.008 | -0.009 | 0.165 | 0.187 | 0.053 | 0.018 |
| SLC19A1 (UniProt P41440) | -0.032 | -0.024 | 0.049 | -0.04 | -0.025 | -0.001 | -0.017 | -0.023 | 0.023 | 0.033 |
| SH3BP2 isoform 4 (UniProt P78314) | -0.037 | 0.213 | 0.001 | 0.044 | -0.103 | 0.088 | -0.073 | – | – | 0.03 |
| SMG1 (UniProt Q96Q15) | -0.004 | -0.031 | -0.046 | 0.009 | 0.029 | -0.022 | -0.072 | -0.036 | 0.024 | -0.008 |
| SH3GL3 isoform 3 (UniProt Q99963) | -0.023 | -0.014 | -0.002 | -0.054 | -0.053 | -0.108 | -0.133 | 0.054 | -0.06 | -0.124 |
| SMPD2 (UniProt O60906) | -1.38 (active) | – | -0.551 | – | – | -0.112 | – | -0.024 | 0.022 | 0.065 |
| SMC4 (UniProt C9JJ64) | – | – | – | – | -0.013 | – | – | – | – | – |
| STK26 isoform 3 (UniProt Q9P289) | – | – | – | – | – | – | – | 0.272 | -0.045 | – |
| SNRPD2 (UniProt K7EJB5) | -0.076 | 0 | -0.036 | -0.106 | – | -0.12 | 0.055 | 0.088 | 0.037 | -0.03 |
| TAF11 (UniProt Q15544) | – | 0.174 | – | -0.144 | – | -0.04 | 0.124 | -0.242 | 0.071 | 0.051 |
| STAR (UniProt P49675) | 0.207 | 0.01 | -0.192 | -0.029 | – | 0.042 | -0.058 | -0.125 | -0.035 | -0.031 |
| SKP2 (UniProt Q13309) | 0.06 | -0.053 | -0.063 | 0.027 | – | -0.023 | -0.029 | -0.027 | 0.044 | -0.002 |
| SPAG1 (UniProt Q07617) | – | -0.045 | – | -0.089 | 1.01 (active) | -0.034 | -0.063 | – | – | 0.042 |
| SLCO4A1 (UniProt Q96BD0) | – | – | – | – | 0.08 | – | – | – | – | – |
| SLC40A1 (UniProt Q9NP59) | 0.188 | -0.035 | 0.233 | 0.042 | – | -0.052 | -0.122 | -0.015 | 0.05 | 0.048 |
| SNAP23 isoform 2 (UniProt O00161) | 0.042 | -0.019 | 0.27 | -0.006 | – | -0.071 | -0.117 | 0.104 | -0.08 | 0.057 |
| SLC35A3 isoform 2 (UniProt Q9Y2D2) | -0.036 | 0.057 | 0.077 | 0.001 | – | -0.166 | -0.006 | -0.036 | -0.002 | 0.164 |
| SLC22A18 (UniProt Q96BI1) | -0.008 | 0.043 | -0.018 | 0.049 | -0.147 | – | -0.03 | -0.062 | 0.004 | – |

| Target | log2 fold change (erlotinib) | log2 fold change [1] | log2 fold change [2] | log2 fold change [3] | log2 fold change [4] | log2 fold change [5] | log2 fold change [6] | log2 fold change [7] | log2 fold change [8] | log2 fold change (IRAK-1-4 Inhibitor I) |
| --- | --- | --- | --- | --- | --- | --- | --- | --- | --- | --- |
| SLC41A1 (UniProt Q8IVJ1) | 0.176 | – | -0.042 | – | – | 0.018 | – | 0.024 | -0.014 | -0.008 |
| STK17B (UniProt O94768) | -0.041 | – | -0.341 | – | – | -0.022 | – | – | – | -0.065 |
| SLC39A13 (UniProt Q96H72) | 0.344 | – | 0.063 | – | – | -0.252 | – | – | – | -0.025 |
| TARDBP (UniProt K7EN94) | – | 0.293 | – | -0.12 | – | – | -0.12 | 0.001 | -0.19 | – |
| SMIM1 (UniProt B2RUZ4) | 0.172 | – | -0.145 | – | -0.114 | 0.063 | – | 0.086 | -0.016 | -0.214 |
| TAOK2 (UniProt Q9UL54) | – | 0.006 | – | -0.034 | 0.072 | -0.031 | 0.729 (active) | 0.038 | 0.058 | 0.072 |
| SURF2 (UniProt Q15527) | – | 0.087 | – | -0.019 | 0.02 | -0.004 | 0.022 | 0.051 | 0.074 | 0.035 |
| SZT2 (UniProt Q5T011) | 0.043 | – | -0.089 | – | 0.134 | -0.013 | – | -0.004 | 0.016 | 0.014 |
| SIN3B (UniProt O75182) | – | -0.167 | – | -0.018 | – | – | 0.046 | -0.071 | 0.132 | – |
| STK38L (UniProt Q9Y2H1) | -0.001 | – | -0.163 | – | – | 0.113 | – | -0.027 | 0.11 | 0.011 |
| TAF1B (UniProt Q53T94) | – | -0.283 | – | -0.123 | -0.001 | 0.024 | 0.013 | 0.345 | 0.123 | -0.061 |
| SIX5 (UniProt Q8N196) | -0.062 | – | -0.05 | – | -0.046 | -0.034 | – | – | – | -0.141 |
| SPA17 (UniProt Q15506) | – | -0.047 | – | 0.01 | -0.033 | -0.018 | -0.106 | -0.076 | -0.029 | 0 |
| STAU1 isoform 3 (UniProt O95793) | -0.006 | – | -0.016 | – | -0.103 | – | – | – | – | – |
| SNAPC2 (UniProt Q13487) | 0.131 | – | 0.022 | – | -0.21 | 0.087 | – | – | – | -0.166 |
| SLC25A36 (UniProt Q96CQ1) | -0.021 | 0.024 | 0.08 | -0.129 | – | 0.041 | 0.027 | -0.027 | -0.026 | 0.038 |
| SMARCA4 isoform 4 (UniProt P51532) | 0.052 | – | 0.178 | – | – | 0.127 | – | 0.112 | -0.076 | -0.101 |
| SLC12A6 isoform 2 (UniProt Q9UHW9) | 0.013 | – | 0 | – | – | -0.019 | – | -0.139 | -0.049 | 0.089 |
| SHB (UniProt Q15464) | 0.003 | – | 0.033 | – | – | -0.014 | – | – | – | -0.067 |
| SRC isoform 2 (UniProt P12931) | -0.073 | – | 0.028 | – | 0.102 | -0.063 | – | -0.018 | -0.069 | 0.034 |

From the supplement of paper PMC10849652
